This note sets out measurements from the supplement of paper PMC10077471.

Structures are written as SMILES. In all, about 1,900 compounds were measured (“excess over highest single agent (ExcessHSA) synergy score, 6x6 matrix”: median about -83, lowest 2% from about -370 on). The full list was thinned out, with the lowest values kept by preference.

This experiment has as its system NCI-H446. The experiment can be described thus: excess over highest single agent (ExcessHSA) synergy score, 6x6 matrix; higher = less synergy (more negative = stronger synergy). The following applies: 72 h; CellTiter-Glo viability.
With `CCN(CC)CCn1c(=O)c(Cc2ccc(OC)cc2)nc2ccccc21` + Cc1sc2c(c1C)C(c1ccc(Cl)cc1)=N[C@@H](CC(=O)OC(C)(C)C)c1nnc(C)n1-2 [NCGC00250412-19], the “excess over highest single agent” value is -47.3.
To `O=c1[nH]c(=O)n([C@H]2C[C@H](O)[C@@H](CO)O2)cc1I` + Cc1sc2c(c1C)C(c1ccc(Cl)cc1)=N[C@@H](CC(=O)OC(C)(C)C)c1nnc(C)n1-2 [NCGC00250412-19] belongs -172.
For the compound `O=c1[nH]c(=O)n([C@H]2C[C@H](O)[C@@H](CO)O2)cc1F` + Cc1sc2c(c1C)C(c1ccc(Cl)cc1)=N[C@@H](CC(=O)OC(C)(C)C)c1nnc(C)n1-2 [NCGC00250412-19], the “excess over highest single agent” value was -390.
For the compound `Cc1cn([C@@H]2C[C@@H](O)[C@H](CO)O2)c(=O)[nH]c1=O` + Cc1sc2c(c1C)C(c1ccc(Cl)cc1)=N[C@@H](CC(=O)OC(C)(C)C)c1nnc(C)n1-2 [NCGC00250412-19], the “excess over highest single agent” value was 21.8.
In the case of `Cc1cc(OCCCS(C)(=O)=O)cc(C)c1-c1cccc(COc2ccc3c(c2)OC[C@H]3CC(=O)O)c1` + Cc1sc2c(c1C)C(c1ccc(Cl)cc1)=N[C@@H](CC(=O)OC(C)(C)C)c1nnc(C)n1-2 [NCGC00250412-19], the “excess over highest single agent” value is -123.
`c1ccc2c(CCNc3ccc(Nc4ccncc4)cc3)c[nH]c2c1` + Cc1sc2c(c1C)C(c1ccc(Cl)cc1)=N[C@@H](CC(=O)OC(C)(C)C)c1nnc(C)n1-2 [NCGC00250412-19]: the “excess over highest single agent” value is -76.1.
On to `Cc1cc(SCc2sc(-c3ccc(C(F)(F)F)cc3)nc2C)ccc1OCC(=O)O` + Cc1sc2c(c1C)C(c1ccc(Cl)cc1)=N[C@@H](CC(=O)OC(C)(C)C)c1nnc(C)n1-2 [NCGC00250412-19], for which the “excess over highest single agent” value is -98.3.
On to `CC(=O)O/N=C1/C(c2c(O)[nH]c3cc(Br)ccc23)=Nc2ccccc21` + Cc1sc2c(c1C)C(c1ccc(Cl)cc1)=N[C@@H](CC(=O)OC(C)(C)C)c1nnc(C)n1-2 [NCGC00250412-19], for which the “excess over highest single agent” value amounted to 54.4.
Regarding `O=c1c(-c2ccc(O)cc2)coc2cc(O[C@@H]3O[C@H](CO)[C@@H](O)[C@H](O)[C@H]3O)ccc12` + Cc1sc2c(c1C)C(c1ccc(Cl)cc1)=N[C@@H](CC(=O)OC(C)(C)C)c1nnc(C)n1-2 [NCGC00250412-19], the “excess over highest single agent” value was -180.
In the case of `Cc1c(NC(=O)c2ccc(C(C)(C)C)cc2)cccc1-c1cn(C)c(=O)c(Nc2ccc(C(=O)N3CCOCC3)cc2)n1` + Cc1sc2c(c1C)C(c1ccc(Cl)cc1)=N[C@@H](CC(=O)OC(C)(C)C)c1nnc(C)n1-2 [NCGC00250412-19], the “excess over highest single agent” value is -90.9.
With `Nc1ccn([C@@H]2O[C@H](CO)[C@@H](O)[C@@H]2O)c(=O)n1` + Cc1sc2c(c1C)C(c1ccc(Cl)cc1)=N[C@@H](CC(=O)OC(C)(C)C)c1nnc(C)n1-2 [NCGC00250412-19] the figure was -107; with `Nc1ccn([C@@H]2O[C@H](CO)[C@@H](O)[C@H]2O)c(=O)n1` + Cc1sc2c(c1C)C(c1ccc(Cl)cc1)=N[C@@H](CC(=O)OC(C)(C)C)c1nnc(C)n1-2 [NCGC00250412-19], -268; with `Nc1ccn([C@@H]2O[C@H](CO)[C@@H](O)C2(F)F)c(=O)n1` + Cc1sc2c(c1C)C(c1ccc(Cl)cc1)=N[C@@H](CC(=O)OC(C)(C)C)c1nnc(C)n1-2 [NCGC00250412-19], -379.
In the case of `CC(=O)N1CCN(c2ccc(OCc3nn(C)c(C)c3-c3cccc4c(CCCOc5cccc6ccccc56)c(C(=O)O)n(Cc5cccnc5)c34)cc2)CC1` + Cc1sc2c(c1C)C(c1ccc(Cl)cc1)=N[C@@H](CC(=O)OC(C)(C)C)c1nnc(C)n1-2 [NCGC00250412-19], the “excess over highest single agent” value is 97.8.
Turning to `FC(F)(F)c1ccc(Nc2nc3ccc(Oc4ccnc(-c5ncc(C(F)(F)F)[nH]5)c4)cc3[nH]2)cc1` + Cc1sc2c(c1C)C(c1ccc(Cl)cc1)=N[C@@H](CC(=O)OC(C)(C)C)c1nnc(C)n1-2 [NCGC00250412-19], the “excess over highest single agent” value is -7.92.
With `CC1(C)CC(=O)c2c(C(F)(F)F)nn(-c3ccc(C(N)=O)c(N[C@H]4CC[C@H](OC(=O)CN)CC4)c3)c2C1` + Cc1sc2c(c1C)C(c1ccc(Cl)cc1)=N[C@@H](CC(=O)OC(C)(C)C)c1nnc(C)n1-2 [NCGC00250412-19], the “excess over highest single agent” value is -482.
With `CC1(C)CC(=O)c2c(C(F)(F)F)nn(-c3ccc(C(N)=O)c(N[C@H]4CC[C@H](O)CC4)c3)c2C1` + Cc1sc2c(c1C)C(c1ccc(Cl)cc1)=N[C@@H](CC(=O)OC(C)(C)C)c1nnc(C)n1-2 [NCGC00250412-19] the figure was -379; with `COc1cccc2c1CCCC2CCCN1CCN(C2CCCCC2)CC1` (configuration not stated) + Cc1sc2c(c1C)C(c1ccc(Cl)cc1)=N[C@@H](CC(=O)OC(C)(C)C)c1nnc(C)n1-2 [NCGC00250412-19], -180; with `Cc1nnc(C(C)C)n1[C@H]1C[C@H]2CC[C@@H](C1)N2CC[C@H](NC(=O)C1CCC(F)(F)CC1)c1ccccc1` + Cc1sc2c(c1C)C(c1ccc(Cl)cc1)=N[C@@H](CC(=O)OC(C)(C)C)c1nnc(C)n1-2 [NCGC00250412-19], -88.4.
In the case of `O=C(CC12CC3CC(CC(C3)C1)C2)Nc1cccc2nc(NCCNCCO)ccc12` + Cc1sc2c(c1C)C(c1ccc(Cl)cc1)=N[C@@H](CC(=O)OC(C)(C)C)c1nnc(C)n1-2 [NCGC00250412-19], the “excess over highest single agent” value was -112.
As for `COc1ccccc1[C@H](c1cccc2ccccc12)[C@@](C)(C#N)C(=O)N1CCC(c2cccc(C(F)(F)F)c2)CC1` + Cc1sc2c(c1C)C(c1ccc(Cl)cc1)=N[C@@H](CC(=O)OC(C)(C)C)c1nnc(C)n1-2 [NCGC00250412-19], the “excess over highest single agent” value is -352.
With `Oc1ccc2ccccc2c1SSc1c(O)ccc2ccccc12` + Cc1sc2c(c1C)C(c1ccc(Cl)cc1)=N[C@@H](CC(=O)OC(C)(C)C)c1nnc(C)n1-2 [NCGC00250412-19] the figure was 56.9; with `NS(=O)(=O)OC[C@@H]1C[C@@H](n2ccc3c(N[C@H]4CCc5ccccc54)ncnc32)C[C@@H]1O` + Cc1sc2c(c1C)C(c1ccc(Cl)cc1)=N[C@@H](CC(=O)OC(C)(C)C)c1nnc(C)n1-2 [NCGC00250412-19], -544.
`O=C1NC(=O)C(c2cnc3ccccn23)=C1c1cn2c3c(cccc13)CN(C(=O)N1CCOCC1)CC2` + Cc1sc2c(c1C)C(c1ccc(Cl)cc1)=N[C@@H](CC(=O)OC(C)(C)C)c1nnc(C)n1-2 [NCGC00250412-19]: the “excess over highest single agent” value was -24.9.
Consider `NC1(Cc2ccc(Cl)cc2)CCN(c2ncnc3[nH]ccc23)CC1` + Cc1sc2c(c1C)C(c1ccc(Cl)cc1)=N[C@@H](CC(=O)OC(C)(C)C)c1nnc(C)n1-2 [NCGC00250412-19], for which the “excess over highest single agent” value is -66.
In the case of `COc1cc(CCc2cc(NC(=O)c3ccc(N4CC(C)NC(C)C4)cc3)n[nH]2)cc(OC)c1` (configuration not stated) + Cc1sc2c(c1C)C(c1ccc(Cl)cc1)=N[C@@H](CC(=O)OC(C)(C)C)c1nnc(C)n1-2 [NCGC00250412-19], the “excess over highest single agent” value is -88.8.
Consider `CC(C)C[C@H](NC(=O)[C@@H](O)[C@H](N)Cc1ccccc1)C(=O)O` + Cc1sc2c(c1C)C(c1ccc(Cl)cc1)=N[C@@H](CC(=O)OC(C)(C)C)c1nnc(C)n1-2 [NCGC00250412-19], for which the “excess over highest single agent” value was -74.5.
For `COC[C@H](NC(=O)c1cnc(C)s1)C(=O)N[C@@H](COC)C(=O)N[C@@H](Cc1ccccc1)C(=O)[C@@]1(C)CO1` + Cc1sc2c(c1C)C(c1ccc(Cl)cc1)=N[C@@H](CC(=O)OC(C)(C)C)c1nnc(C)n1-2 [NCGC00250412-19], the “excess over highest single agent” value is -227.
As for `CC(C)C[C@H](NC(=O)[C@H](CCc1ccccc1)NC(=O)CN1CCOCC1)C(=O)N[C@@H](Cc1ccccc1)C(=O)N[C@@H](CC(C)C)C(=O)[C@@]1(C)CO1` + Cc1sc2c(c1C)C(c1ccc(Cl)cc1)=N[C@@H](CC(=O)OC(C)(C)C)c1nnc(C)n1-2 [NCGC00250412-19], the “excess over highest single agent” value is -521.
`CN(C)CCN(C)C(=O)c1ccc(NC(=O)Nc2ccc(-c3nc(N4CCOCC4)c4ccn(CC(F)(F)F)c4n3)cc2)cc1` + Cc1sc2c(c1C)C(c1ccc(Cl)cc1)=N[C@@H](CC(=O)OC(C)(C)C)c1nnc(C)n1-2 [NCGC00250412-19]: the “excess over highest single agent” value is -272.
With `CC(C)=CC[C@@H](O)C1=CC(=O)c2c(O)ccc(O)c2C1=O` + Cc1sc2c(c1C)C(c1ccc(Cl)cc1)=N[C@@H](CC(=O)OC(C)(C)C)c1nnc(C)n1-2 [NCGC00250412-19], the “excess over highest single agent” value was -344.
Turning to `Clc1ccc(-c2nc3sccn3c2C=NOCc2ccc(Cl)c(Cl)c2)cc1` + Cc1sc2c(c1C)C(c1ccc(Cl)cc1)=N[C@@H](CC(=O)OC(C)(C)C)c1nnc(C)n1-2 [NCGC00250412-19], the “excess over highest single agent” value is -98.8.
Turning to `CCOc1cc(/C=C2/C(=O)N(c3ccccc3)N=C2C)cc(Cl)c1OCC(=O)OC` + Cc1sc2c(c1C)C(c1ccc(Cl)cc1)=N[C@@H](CC(=O)OC(C)(C)C)c1nnc(C)n1-2 [NCGC00250412-19], the “excess over highest single agent” value was 76.6.
For the compound `Cc1nc(N)ncc1-c1nc(N2CCOCC2)c2sc(C(C)(C)O)cc2n1` + Cc1sc2c(c1C)C(c1ccc(Cl)cc1)=N[C@@H](CC(=O)OC(C)(C)C)c1nnc(C)n1-2 [NCGC00250412-19], the “excess over highest single agent” value is -337.
With `CS(=O)(=O)N1CCc2c(-c3cnc(N)nc3)nc(N3CCOCC3)nc21` + Cc1sc2c(c1C)C(c1ccc(Cl)cc1)=N[C@@H](CC(=O)OC(C)(C)C)c1nnc(C)n1-2 [NCGC00250412-19] the figure was -391; with `COc1ccc(Nc2cc(-c3cnc(N)nc3)nc(N3CCOCC3)n2)cn1` + Cc1sc2c(c1C)C(c1ccc(Cl)cc1)=N[C@@H](CC(=O)OC(C)(C)C)c1nnc(C)n1-2 [NCGC00250412-19], 3.49.
With `N=C1S/C(=C\c2ccc(-c3ccc4c(c3)C(=O)NC4=O)o2)C(=O)N1c1ccc(Br)cc1` + Cc1sc2c(c1C)C(c1ccc(Cl)cc1)=N[C@@H](CC(=O)OC(C)(C)C)c1nnc(C)n1-2 [NCGC00250412-19] the figure was 122.
